Reference: PubChem BioAssay (EPA / NIEHS)
Records with an inconclusive call do not appear. Activity calls are given as the source filed them. Rule for the calls: active = hit-call score of the fitted dose curve at least 0.9, where 1 is the maximum; inconclusive = response in the unintended direction; inactive = score below 0.9.

Legend:
[1] = biological target: Voltage-dependent N-type calcium channel subunit alpha-1B (Rattus norvegicus) (UniProt Q02294); experiment: NVS_IC_rCaChN: NovaScreen (NVS) Ion Channel Assay for rat Calcium Channel, Type N (CaChN) (AID 2283317)
[2] = biological target: rat Somatostatin Receptor (SST), Sstr1 (gene 25033) (UniProt P28646); experiment: NVS_GPCR_rSST: NovaScreen (NVS) G Protein-Coupled Receptor Assay for rat Somatostatin Receptor (SST) (AID 2283314)
Sequence of rat Somatostatin Receptor (SST), Sstr1 (gene 25033) (P28646 whole entry, looked up): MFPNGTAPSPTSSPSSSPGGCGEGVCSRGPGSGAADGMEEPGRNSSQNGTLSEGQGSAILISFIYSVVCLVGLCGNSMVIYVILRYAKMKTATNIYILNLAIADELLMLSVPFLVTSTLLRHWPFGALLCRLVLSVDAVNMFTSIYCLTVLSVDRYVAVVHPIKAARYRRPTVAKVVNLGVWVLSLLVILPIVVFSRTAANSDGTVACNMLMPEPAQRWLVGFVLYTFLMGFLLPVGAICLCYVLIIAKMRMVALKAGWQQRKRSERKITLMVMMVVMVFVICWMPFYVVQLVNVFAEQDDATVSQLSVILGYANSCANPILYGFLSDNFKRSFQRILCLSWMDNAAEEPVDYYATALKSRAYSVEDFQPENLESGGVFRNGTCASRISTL
Outline: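 Single-concentration duplicate screen (25 uM), then concentration-response up to 50 uM for chemicals passing a threshold such as 30% inhibition. Membranes came from rat forebrain. Binding was measured 1 h post-dose by filter radiodetection and scintillation, relative to DMSO.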

[3] = biological target: rat Neurokinin-1 Receptor (NK1), Tacr1 (gene 24807) (UniProt P14600); experiment: NVS_GPCR_rNK1: NovaScreen (NVS) G Protein-Coupled Receptor Assay for rat Neurokinin-1 Receptor (NK1) (AID 2283309)
Sequence of rat Neurokinin-1 Receptor (NK1), Tacr1 (gene 24807) (P14600 whole entry, looked up): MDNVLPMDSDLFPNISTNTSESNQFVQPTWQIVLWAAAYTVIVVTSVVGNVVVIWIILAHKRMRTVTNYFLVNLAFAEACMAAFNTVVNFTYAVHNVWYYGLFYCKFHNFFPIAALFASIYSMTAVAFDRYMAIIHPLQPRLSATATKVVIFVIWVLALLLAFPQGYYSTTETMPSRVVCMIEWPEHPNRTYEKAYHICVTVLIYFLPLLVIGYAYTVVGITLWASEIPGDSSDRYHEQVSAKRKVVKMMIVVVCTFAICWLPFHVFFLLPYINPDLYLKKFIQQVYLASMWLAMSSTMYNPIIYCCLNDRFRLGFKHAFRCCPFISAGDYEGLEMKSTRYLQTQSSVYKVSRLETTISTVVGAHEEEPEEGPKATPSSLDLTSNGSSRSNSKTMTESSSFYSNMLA
Outline: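 Competitive radioligand binding to NK1 in rat submaxillary membranes, 1 h incubation, filtration and scintillation read-out. Compounds first screened at 25 uM in duplicate, then concentration-response for actives; signal loss relative to DMSO.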

Adra2b (gene 24174) = Adra2b (gene 24174) (UniProt P19328); experiment: NVS_GPCR_rmAdra2B: NovaScreen (NVS) G Protein-Coupled Receptor Assay for hybird cells Adrenergic, Alpha 2B Receptor (Adra2B) (AID 2283306)
Sequence of Adra2b (gene 24174) (P19328 whole entry, looked up): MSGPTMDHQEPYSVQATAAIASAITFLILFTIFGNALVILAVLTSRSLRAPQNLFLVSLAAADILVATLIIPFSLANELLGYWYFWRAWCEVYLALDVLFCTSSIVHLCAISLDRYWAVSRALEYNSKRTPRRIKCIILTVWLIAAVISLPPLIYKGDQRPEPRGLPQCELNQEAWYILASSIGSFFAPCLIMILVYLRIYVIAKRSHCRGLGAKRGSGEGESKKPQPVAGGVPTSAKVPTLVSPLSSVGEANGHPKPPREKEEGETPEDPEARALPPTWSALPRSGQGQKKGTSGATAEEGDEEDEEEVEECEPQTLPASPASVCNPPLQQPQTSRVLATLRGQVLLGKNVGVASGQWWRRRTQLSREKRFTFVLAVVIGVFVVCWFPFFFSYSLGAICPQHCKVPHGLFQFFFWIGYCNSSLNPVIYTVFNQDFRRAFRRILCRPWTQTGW
Outline: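 Compounds screened first at 25 uM in duplicate, with actives followed up in concentration-response; specific radioligand displacement from hybrid neuroglioma/blastoma cell membrane preparations measured by filter scintillation counting after 1 h, normalized to DMSO.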

[4] = biological target: rat Glutamate Metabotropic Receptor 5 (MGluR5), Grm5 (gene 24418) (UniProt P31424); experiment: NVS_GPCR_rmMGluR5: NovaScreen (NVS) G Protein-Coupled Receptor Assay for rat Glutamate Metabotropic Receptor 5 (MGluR5) (AID 2283307)
Outline: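 Compounds first screened in duplicate at 25 uM, then in concentration series up to 50 uM if over threshold. Radioligand displacement on rat whole-brain membranes, filtration and scintillation counting after 1.5 h; binding loss relative to DMSO.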

[5] = biological target: rat Adrenergic Receptor, Beta (Adrb), Non-selective Binding, Adrb1 (gene 24925) (UniProt P18090); experiment: NVS_GPCR_rAdrb_NonSelective: NovaScreen (NVS) G Protein-Coupled Receptor Assay for rat Adrenergic Receptor, Beta (Adrb), Non-selective Binding (AID 2283298)
Sequence of rat Adrenergic Receptor, Beta (Adrb), Non-selective Binding, Adrb1 (gene 24925) (P18090 whole entry, looked up): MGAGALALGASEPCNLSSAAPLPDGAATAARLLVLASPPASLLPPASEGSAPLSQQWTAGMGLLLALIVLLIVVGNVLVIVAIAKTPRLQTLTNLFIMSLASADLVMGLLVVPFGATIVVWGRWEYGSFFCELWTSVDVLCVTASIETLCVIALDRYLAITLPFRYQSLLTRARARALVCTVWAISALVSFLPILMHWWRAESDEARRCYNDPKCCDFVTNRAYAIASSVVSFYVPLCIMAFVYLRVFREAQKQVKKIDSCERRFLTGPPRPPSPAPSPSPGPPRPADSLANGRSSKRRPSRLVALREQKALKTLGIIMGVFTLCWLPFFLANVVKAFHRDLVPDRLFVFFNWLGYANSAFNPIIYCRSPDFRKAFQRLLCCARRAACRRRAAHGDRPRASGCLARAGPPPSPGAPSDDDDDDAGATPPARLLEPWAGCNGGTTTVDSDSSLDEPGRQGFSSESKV
Outline: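 Rat cortical membranes incubated 1 h with beta-adrenergic radioligand and test chemical; bound ligand measured by filtration and scintillation counting. Screen at 25 uM duplicate, then concentration series with 50 uM maximum; loss of signal versus DMSO.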

[6] = biological target: rat Gamma-Aminobutyric Acid Type B Receptor (GABBR), Gabbr1 (gene 81657) (UniProt Q9Z0U4); experiment: NVS_GPCR_rGABBR: NovaScreen (NVS) G Protein-Coupled Receptor Assay for rat Gamma-Aminobutyric Acid Type B Receptor (GABBR) (AID 2283301)
Sequence of rat Gamma-Aminobutyric Acid Type B Receptor (GABBR), Gabbr1 (gene 81657) (Q9Z0U4 whole entry, looked up): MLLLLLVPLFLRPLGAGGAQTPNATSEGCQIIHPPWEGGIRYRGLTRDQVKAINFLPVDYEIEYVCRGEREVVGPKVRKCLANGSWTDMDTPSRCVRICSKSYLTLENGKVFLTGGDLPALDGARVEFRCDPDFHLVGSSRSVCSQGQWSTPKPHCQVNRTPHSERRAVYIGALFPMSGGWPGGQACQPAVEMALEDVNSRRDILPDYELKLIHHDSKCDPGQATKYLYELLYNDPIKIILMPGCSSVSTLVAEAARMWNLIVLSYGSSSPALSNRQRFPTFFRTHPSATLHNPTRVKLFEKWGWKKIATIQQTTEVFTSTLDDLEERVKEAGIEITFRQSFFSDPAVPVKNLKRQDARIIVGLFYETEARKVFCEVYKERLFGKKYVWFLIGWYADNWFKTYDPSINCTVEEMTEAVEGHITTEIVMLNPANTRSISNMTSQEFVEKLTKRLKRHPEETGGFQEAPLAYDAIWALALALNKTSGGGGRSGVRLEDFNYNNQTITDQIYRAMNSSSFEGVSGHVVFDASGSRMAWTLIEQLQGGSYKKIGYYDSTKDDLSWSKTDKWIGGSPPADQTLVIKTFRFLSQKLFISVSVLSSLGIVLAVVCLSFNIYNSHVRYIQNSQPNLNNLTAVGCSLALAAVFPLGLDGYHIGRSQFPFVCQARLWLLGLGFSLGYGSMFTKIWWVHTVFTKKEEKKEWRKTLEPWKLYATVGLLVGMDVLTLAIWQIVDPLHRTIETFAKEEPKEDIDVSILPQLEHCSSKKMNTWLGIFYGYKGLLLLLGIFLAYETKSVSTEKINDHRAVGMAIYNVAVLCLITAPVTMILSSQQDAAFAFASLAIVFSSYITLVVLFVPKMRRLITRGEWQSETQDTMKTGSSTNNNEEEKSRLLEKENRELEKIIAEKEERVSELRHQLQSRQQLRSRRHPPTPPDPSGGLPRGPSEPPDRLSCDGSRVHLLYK
Outline: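 Rat cortical membrane preparation, competitive radioligand binding for 1 h with filtration and scintillation readout. Actives from duplicate single-point 25 uM screening proceeded to concentration series with 50 uM top concentration.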

[7] = biological target: rat Serotonin, 5-Hydroxytryptamine Receptor (5HT), Non-Selective Binding, Htr1a (gene 24473) (UniProt P19327); experiment: NVS_GPCR_r5HT_NonSelective: NovaScreen (NVS) G Protein-Coupled Receptor Assay for rat Serotonin, 5-Hydroxytryptamine Receptor (5HT), Non-Selective Binding (AID 2283295)
Sequence of rat Serotonin, 5-Hydroxytryptamine Receptor (5HT), Non-Selective Binding, Htr1a (gene 24473) (P19327 whole entry, looked up): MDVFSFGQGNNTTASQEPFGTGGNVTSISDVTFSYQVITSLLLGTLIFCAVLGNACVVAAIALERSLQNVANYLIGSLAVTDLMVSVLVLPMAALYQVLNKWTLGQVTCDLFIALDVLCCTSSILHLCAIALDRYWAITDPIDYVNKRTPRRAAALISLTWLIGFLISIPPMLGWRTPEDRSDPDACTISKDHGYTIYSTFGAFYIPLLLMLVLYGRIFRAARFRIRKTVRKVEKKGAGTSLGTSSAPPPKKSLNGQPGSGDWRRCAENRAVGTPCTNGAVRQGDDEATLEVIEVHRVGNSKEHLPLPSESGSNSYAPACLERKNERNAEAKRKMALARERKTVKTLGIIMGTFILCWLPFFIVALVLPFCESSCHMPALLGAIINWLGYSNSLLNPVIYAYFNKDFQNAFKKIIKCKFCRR
Outline: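 Rat cortex membrane preparation incubated 1 h with radioligand and test chemical; bound radioactivity counted after filtration. Screening began in duplicate at 25 uM with concentration-series follow-up; fitting relative to DMSO.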

[8] = biological target: rat Adrenergic, Alpha 1A Receptor (Adra1A), Adra1a (gene 29412) (UniProt P43140); experiment: NVS_GPCR_rAdra1A: NovaScreen (NVS) G Protein-Coupled Receptor Assay for rat Adrenergic, Alpha 1A Receptor (Adra1A) (AID 2283296)
Outline: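 Filter radiodetection after 1 h competitive binding on CEC-pretreated rat cortical membranes. Duplicate single-point screening at 25 uM; active chemicals retested across concentration series.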

[9] = test system: rat Adrenergic, Alpha 1B Receptor (Adra1B), gene 24173; experiment: NVS_GPCR_rAdra1B: NovaScreen (NVS) G Protein-Coupled Receptor Assay for rat Adrenergic, Alpha 1B Receptor (Adra1B) (AID 2283297)
Outline: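 Filter-binding radioligand competition on membranes from rat liver, read after 1 h by scintillation counting. Single-concentration duplicate screen at 25 uM, followed by concentration-response on actives, normalised to DMSO.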

[10] = biological target: rat Neurokinin-3 Receptor (NK3), Tacr3 (gene 24808) (UniProt P16177); experiment: NVS_GPCR_rNK3: NovaScreen (NVS) G Protein-Coupled Receptor Assay for rat Neurokinin-3 Receptor (NK3) (AID 2283310)
Outline: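 Filter-based radioligand displacement on rat cortex membrane preparations, read by scintillation 2 h post-dose. Chemicals first tested in duplicate at 25 uM; actives followed up in concentration series with a 50 uM maximum.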

[11] = biological target: rat Opioid Receptor, Non-selective Sodium (Na+) Binding, Oprm1 (gene 25601) (UniProt P33535); experiment: NVS_GPCR_rOpiate_NonSelectiveNa: NovaScreen (NVS) G Protein-Coupled Receptor Assay for rat Opioid Receptor, Non-selective Sodium (Na+) Binding (AID 2283311)
Sequence of rat Opioid Receptor, Non-selective Sodium (Na+) Binding, Oprm1 (gene 25601) (P33535 whole entry, looked up): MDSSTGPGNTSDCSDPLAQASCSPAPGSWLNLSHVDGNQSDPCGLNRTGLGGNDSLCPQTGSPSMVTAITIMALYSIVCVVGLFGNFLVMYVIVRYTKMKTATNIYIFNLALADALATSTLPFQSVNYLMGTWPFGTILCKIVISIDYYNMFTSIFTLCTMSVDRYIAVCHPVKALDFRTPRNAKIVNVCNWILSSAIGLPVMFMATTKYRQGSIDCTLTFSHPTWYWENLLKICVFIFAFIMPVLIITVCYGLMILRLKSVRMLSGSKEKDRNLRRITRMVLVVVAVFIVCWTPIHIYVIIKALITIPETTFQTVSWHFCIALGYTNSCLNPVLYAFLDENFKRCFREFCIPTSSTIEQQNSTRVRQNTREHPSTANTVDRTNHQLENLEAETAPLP
Outline: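 Filtration radioligand binding on rat forebrain membrane preparations, read 1.5 h after dosing. Single-concentration 25 µM primary screen in duplicate, followed by singleton concentration series to 50 µM max for actives; DMSO baseline.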

[12] = biological target: Metabotropic glutamate receptor 1 (Rattus norvegicus) (UniProt P23385); experiment: NVS_GPCR_rmMGluR1: NovaScreen (NVS) G Protein-Coupled Receptor Assay for rat Glutamate Metabotropic Receptor 1 (MGluR1) (AID 2283305)
Sequence of Metabotropic glutamate receptor 1 (Rattus norvegicus) (P23385 whole entry, looked up): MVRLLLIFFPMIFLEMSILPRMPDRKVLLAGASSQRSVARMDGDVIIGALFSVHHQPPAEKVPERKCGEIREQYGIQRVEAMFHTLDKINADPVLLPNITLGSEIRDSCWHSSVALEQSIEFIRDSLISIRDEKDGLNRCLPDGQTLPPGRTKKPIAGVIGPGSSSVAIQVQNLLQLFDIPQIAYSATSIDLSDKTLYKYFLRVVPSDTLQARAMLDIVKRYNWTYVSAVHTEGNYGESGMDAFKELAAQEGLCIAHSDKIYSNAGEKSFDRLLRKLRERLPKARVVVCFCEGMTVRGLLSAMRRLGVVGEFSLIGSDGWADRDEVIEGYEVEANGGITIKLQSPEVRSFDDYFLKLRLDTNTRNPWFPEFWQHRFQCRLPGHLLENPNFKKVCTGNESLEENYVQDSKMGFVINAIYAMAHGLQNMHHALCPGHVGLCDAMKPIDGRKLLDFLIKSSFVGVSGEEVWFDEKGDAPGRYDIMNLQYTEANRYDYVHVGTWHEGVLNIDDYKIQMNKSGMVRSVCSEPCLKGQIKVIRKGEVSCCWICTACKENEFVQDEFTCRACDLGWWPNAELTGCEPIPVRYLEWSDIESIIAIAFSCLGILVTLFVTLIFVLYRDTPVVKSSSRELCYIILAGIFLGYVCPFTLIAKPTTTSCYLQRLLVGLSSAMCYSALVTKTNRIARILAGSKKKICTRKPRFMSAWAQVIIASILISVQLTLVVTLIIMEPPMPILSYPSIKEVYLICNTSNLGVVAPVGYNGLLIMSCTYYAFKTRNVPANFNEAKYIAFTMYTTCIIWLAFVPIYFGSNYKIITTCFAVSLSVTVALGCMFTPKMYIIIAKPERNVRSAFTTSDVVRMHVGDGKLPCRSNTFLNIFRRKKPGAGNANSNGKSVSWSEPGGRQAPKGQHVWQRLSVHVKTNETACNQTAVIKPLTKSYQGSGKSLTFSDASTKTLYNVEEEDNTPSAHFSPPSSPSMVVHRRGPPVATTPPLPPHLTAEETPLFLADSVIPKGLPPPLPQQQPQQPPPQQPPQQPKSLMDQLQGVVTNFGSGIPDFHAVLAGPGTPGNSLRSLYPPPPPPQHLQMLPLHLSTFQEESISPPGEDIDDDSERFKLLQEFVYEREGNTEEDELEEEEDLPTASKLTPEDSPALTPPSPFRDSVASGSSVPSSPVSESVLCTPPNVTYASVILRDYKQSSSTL
Outline: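 Binding to native receptor from rat cerebellum extract, measured as displacement of a radioligand (scintillation counting, filter separation) after 1 hour. Compounds tested at 25 uM in duplicate, then titrated to a 50 uM maximum.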

[13] = biological target: rat Corticotropin Releasing Factor Receptor (CRF), Crhr1 (gene 58959) (UniProt P35353); experiment: NVS_GPCR_rCRF: NovaScreen (NVS) G Protein-Coupled Receptor Assay for rat Corticotropin Releasing Factor Receptor (CRF) (AID 2283300)
Outline: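 Single-concentration (25 uM, duplicate) radioligand binding on rat cortical membrane preparations, counted by scintillation after 2 h. Activity scored as signal loss relative to DMSO negative control.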

[14] = biological target: guinea pig Serotonin, 5-Hydroxytryptamine Receptor 4 (5HT4), HTR4 (gene 100135548) (UniProt O70528); experiment: NVS_GPCR_g5HT4: NovaScreen (NVS) G Protein-Coupled Receptor Assay for guinea pig Serotonin, 5-Hydroxytryptamine Receptor 4 (5HT4) (AID 2283294)
Outline: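 Compounds first screened in duplicate at 25 uM, actives followed up in concentration series. Binding measured as displacement of specific radioligand from guinea pig striatal membranes, 1 h, filter-based scintillation read-out versus DMSO baseline.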

[15] = biological target: rat Histamine Receptor (H3), Hrh3 (gene 85268) (UniProt Q9QYN8); experiment: NVS_GPCR_rH3: NovaScreen (NVS) G Protein-Coupled Receptor Assay for rat Histamine Receptor (H3) (AID 2283303)
Outline: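 Filter-binding radioligand competition on rat forebrain membranes, 1 h incubation; compounds screened at 25 µM in duplicate and followed in concentration series to 50 µM, loss of bound signal vs DMSO.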

In the case of `ClC1=C(Cl)C2(Cl)C3C(Cl)C=CC3C1(Cl)C2(Cl)Cl` (stereo not given), the outcome [1] is reported as “inactive”.
With `O=C(O)C1C2CCC(O2)C1C(=O)O` (stereo not given) the AC50 [2] was 3.96 µM (active).
In the case of `Clc1ccc(C(c2ccc(Cl)cc2)C(Cl)(Cl)Cl)cc1`, the outcome [3] is reported as “inactive”.
With `C[C@]12C=CC3=C4CCC(=O)C=C4CC[C@H]3[C@@H]1CC[C@@H]2O` the AC50 (Adra2b (gene 24174)) was 20.7 µM (active) and the AC50 [3] was 25 µM (active).
In the case of `CCCCCCCCOC(=O)c1ccc(C(=O)OCCCCCCCC)c(C(=O)OCCCCCCCC)c1`, the AC50 [2] is reported as 0.326 µM (active).
With `CCN(CC)CCO` the outcome [4] was “inactive”.
In the case of `O=[N+]([O-])c1ccc(Oc2ccc(Cl)cc2Cl)cc1`, the AC50 [5] is reported as 0.52 µM (active).
For `C[N+](C)(C)CC1CO1` (stereo not given), the outcome [6] was “inactive”.
In the case of `CCOc1cccc(C2(N3CCN(c4ccccc4)CC3)CCC(C)CC2)c1` (stereo not given), the outcome [1] is reported as “inactive”.
`O=C(N[C@H](c1ccccc1)[C@@H]1CN2CCC1CC2)c1c(Cl)ccc(C(F)(F)F)c1Cl` was tested, and the AC50 [7] was 37.5 µM (active), the AC50 [8] was 18.1 µM (active) and the AC50 [9] was 14.9 µM (active). For the same molecule, the AC50 [3] was 37.5 µM (active), the AC50 [10] was 28.9 µM (active) and the AC50 [11] was 37.5 µM (active).
With `OCCCl` the outcome [7] was “inactive”.
In the case of `Cc1cc(N=Nc2ccccc2C)ccc1N`, the outcome [5] is reported as “inactive”.
`O=Cc1ccco1` was tested, and the outcome [5] was “inactive”.
For `O=[N+]([O-])C(Br)(CO)CO`, the outcome [7] was “inactive”, the AC50 [12] was 40.5 µM (active) and the AC50 [11] was 11 µM (active).
`COC(=O)c1ccccc1N` was tested, and the outcome [13] was “inactive”.
`CCCCCCCCn1sccc1=O` was tested, and the AC50 [14] was 20.2 µM (active), the AC50 [15] was 10.6 µM (active) and the AC50 [12] was 21.2 µM (active). The AC50 (Adra2b (gene 24174)) was 26 µM (active), the outcome [10] was “inactive” and the AC50 [11] was 32.5 µM (active).
For `CC(C)(O)c1cnn2c(-c3ccc(F)c(-c4c(F)cccc4C#N)c3)cnc2n1`, the outcome [6] was “inactive”.
